Experimental data: ChEMBL document CHEMBL3988442, “University of Dundee, Small-Polar-MMV Screening Library” (2021)

Target: AMP-activated protein kinase, AMPK (Homo sapiens) (UniProt P54646+O43741+P54619+Q9UGJ0+Q9Y478+Q13131+Q9UGI9)
Experiment: AMP-dependent Kinase enzyme assay. An in vitro enzyme assay that detects ADP turnover that is directly proportional to AMPK activity. This uses naive AMPK that is activated during the assay with MK-8722
Assay type: functional
Parameters: scale not given: direction of the effect not stated beside the values
Conditions: 30 µM

SMILES | Percent Effect [%]
COc1ccc(-c2cccc3c2OC(CN)C3)cc1F (centres undefined) | 0.444
O=C(CN1CCCC(c2ccn[nH]2)C1)N1CCCc2ccccc21 (centres undefined) | -2.2
NCc1ccnc(Oc2ccccc2)c1 | -5.26
OCCc1ncnn1Cc1cccc(Cl)c1 | 32.2
O=C(CC1C=CCC1)N1CCc2ncnc(NCc3ccon3)c2CC1 (centres undefined) | 21.6
O=C1CCC(=O)N1CCn1nnc(-c2cccc(Cl)c2)n1 | -7.61
OCCN1CCN(Cc2coc(-c3ccccc3Cl)n2)CC1 | -12.1
CN(C)c1ccc(CN2CCN(c3ccc(C#N)cc3)C(=O)C2)cn1 | -0.161
CCc1c(C)nc(-n2nc(-c3cccs3)cc2N)[nH]c1=O | -6.28
CCc1cnc(CNC(=O)NCCCO)s1 | 9.14
Cc1csc(CCNC(=O)N2CCC(NC(=O)OC(C)(C)C)CC2)n1 | -1.4
COCCNc1ccc(CNCc2cnc3nc(C)cc(C)n23)cc1 | -9.48
COc1cccc2c1CCCCN2C(=O)c1oc(C)nc1C | 5.74
CCC(O)CNC(=O)c1cc(COc2ccc(OC)cc2Cl)[nH]n1 (centres undefined) | 2.19
CC(C)N(C)S(=O)(=O)c1ccc2c(c1)CCN(C(=O)c1cccnn1)C2 | -25.3
COCC(NC(=O)c1cc(NC(C)=O)ccc1Cl)c1ccccn1 (centres undefined) | 1.62
CCC(c1ccccc1)S(=O)(=O)CCO (centres undefined) | 0.669
O=C(CCN1CCCCO1)N1CC[C@H](O)[C@@H](O)C1 | -7.38
COC(=O)CSCc1noc(-c2ccc(C)cc2)n1 | -5.29
COc1ncnc(N)c1CNCc1ccccc1-n1cccn1 | -8.85

SMILES | Percent Effect [%]
CN(Cc1nc(CS(C)(=O)=O)no1)c1ccccc1 | 0.0849
O=C(NCc1nnc2n1CCC2)c1ccc(C2CCCO2)s1 (centres undefined) | 1.37
COCCN(C)Cc1cc(Cl)ccc1OCC(O)CN1CCCCCC1 (centres undefined) | -8.12
CC(CN(C)Cc1cccc(-n2cccn2)c1)C(F)(F)F (centres undefined) | -9.02
Cc1ccccc1[C@@H]1CN(Cc2ccc(C(F)(F)F)nc2)C[C@H]1C(=O)O | -5.65
CC(OCC1CC1)C(=O)NCCC(=O)Nc1ccccn1 (centres undefined) | 12.4
CC(C)(CNC(=O)c1ccco1)CNC(=O)c1ccco1 | -2.53
CCC(NC(=O)c1cc(NC(C)=O)ccc1Cl)c1cc(C)ccn1 (centres undefined) | 2.39
CC(=O)N1CCC1c1nc(-c2ccc(C)s2)no1 (centres undefined) | 7.59
CCC[C@H]1CN(Cc2cc(C#N)n(C)c2C)C[C@@H]1NS(=O)(=O)CC | -157
Cn1ccnc1CN1CCCC1CCc1ccccc1 (centres undefined) | -8.09
CC(C)CC(=O)N1Cc2ccccc2CC1C(=O)Nc1nccs1 (centres undefined) | -4.39
CS(=O)(=O)CCCNc1cccc(COC2CCCCC2)c1 | -2.55
CC(C)c1nc(CN(C)C(=O)[C@H](N)Cc2ccc(Cl)cc2)cs1 | 2.32
COc1cc(Br)c(CNc2ccn(CCC(N)=O)n2)cc1OC | 3.74
CC1CN(c2ccccc2Cl)C(=O)CN1C(=O)c1c[nH]c(=O)c(Cl)c1 (centres undefined) | 5.06
Cc1ccc(C(C)N(C)C(=O)c2ccc(=O)n(C)c2)s1 (centres undefined) | 3.36
COc1ccc(OCc2nc3cc4c(cc3c(=O)o2)OCCCO4)cc1 | -6.13
Cc1nc(CN(C)Cc2csc(-c3cccs3)n2)co1 | 10.3
